# Compound activity from PubChem BioAssay.
# PKM2 activator = increases activity of human pyruvate kinase M2. 260,000 compounds, 0.34% hits. P14618. Potency, µM (doses to about 57.5 µM), most hits filed as activators. purified PKM2, Kinase-Glo ATP luminescence, activation; response scale: 0% is enzyme alone, no compound; also: nearly all actives have a fitted effect of over 55% in size
#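 ATP formation by purified human PK-M2, quantified via coupled luciferase luminescence after 1 h at room temperature with 0.1 mM ADP and 0.5 mM PEP final.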
# CBFb RUNX1 block = blocks binding between human CBF-beta and RUNX1. Q01196+Q13951. AlphaScreen CBFb-His/RUNX1-biotin binding, biochemical. Potency, µM (titrated, usually from 59.8 µM), actives largely listed as inhibitors. 230,000 tested, under 10 active. AID 1477
#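 Proteins preincubated together for 20 min at RT before compound addition; 15 min later, nickel and streptavidin beads were added and left 90 min prior to AlphaScreen measurement.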
# Tb PFK inh-1 = blocks T. brucei phosphofructokinase. T. brucei PFK, ADP-Glo luminescence. Potency, µM (top dose mostly 57.5 µM), usual class: inhibitors. 330,000 compounds, 0.17% hits; also: nearly all actives have a fitted effect of over 60% in size
#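 Compounds were pin-transferred as a titration series up to 57 uM into substrate buffer (0.5 mM F6P, 0.1 mM ATP, pH 8.0), then 1.25 nM PFK was added and reactions ran 45 min before ADP-Glo detection.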
# GALK inhibitor = blocks human galactokinase activity | P51570 | Purified GALK, Kinase-Glo residual ATP luminescence | Potency, µM (series often up to 57.5 µM), actives largely listed as inhibitors | 270,000 compounds, 0.007% hits
# Target sequence (P51570 whole entry, looked up): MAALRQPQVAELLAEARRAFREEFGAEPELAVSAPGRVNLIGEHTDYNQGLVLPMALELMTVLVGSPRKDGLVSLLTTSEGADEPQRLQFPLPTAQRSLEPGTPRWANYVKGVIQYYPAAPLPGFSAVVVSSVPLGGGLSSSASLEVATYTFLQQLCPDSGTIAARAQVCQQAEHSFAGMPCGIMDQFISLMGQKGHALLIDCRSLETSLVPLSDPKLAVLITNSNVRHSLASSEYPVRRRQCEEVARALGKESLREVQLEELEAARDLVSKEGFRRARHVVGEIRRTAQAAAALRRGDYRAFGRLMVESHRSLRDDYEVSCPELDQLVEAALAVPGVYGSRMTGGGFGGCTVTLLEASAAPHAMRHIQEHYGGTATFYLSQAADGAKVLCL
#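 Kinase-Glo Plus luminescence measured ATP left after a 1 h room-temperature reaction. The reaction used 5 nM GALK, 100 uM galactose and 35 uM ATP at pH 8.0 (20 mM HEPES, 5 mM MgCl2, 60 mM NaCl, 1 mM DTT, 0.01% BSA).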
# KinaseGlo FLuc = Kinase-Glo luciferase inhibition (counter-screen); Q27757; Kinase-Glo luciferase, ATP luminescence, 8 min; Potency, µM (highest dose often 38.3 µM), usual class: inhibitors; 200,000 compounds, 0.28% hits; AID 1379; also: nearly all actives have a fitted effect of over 60% in size
#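 Light output from Kinase-Glo luciferase with luciferin and 10 uM ATP in 50 mM imidazole pH 7.2, KCl, MgCl2, Tween 20, BSA; compound pin-delivered, 8-min ambient incubation, then luminescence read.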
# Tb PFK KinaseGlo = inhibits T. brucei PFK measured by ATP depletion | Tb PFK enzyme, ATP depletion, Kinase-Glo Plus luminescence | 1,100 compounds, 47% hits | shares compounds with Tb PFK inh-1 | Potency, µM (titrated, usually from 57.5 µM); calls by dose curve; also: nearly all actives have a fitted effect of over 60% in size
# Tb PFK inh-2 = validation of T. brucei phosphofructokinase inhibitors. Potency, µM (series often up to 57.5 µM), hits mostly inhibitors. 1,100 compounds, 41% hits. shares compounds with Tb PFK inh-1. purified T. brucei PFK, ADP-Glo luminescence, 45 min; also: nearly all actives have a fitted effect of over 60% in size
# Numbers stand for hits; - = inactive; ? = inconclusive; . = no result shown; [ ] = remark or other dose. Hits are enriched below; roughly 0.56% of the tested compounds scored in any of these assays. Unless noted, calls follow the shape of the dose curve; as a rule, active = well fitted curve in the direction sought with a large enough effect; inconclusive = small, poorly fitted or top-dose-only effect, or another doubt; inactive = no such curve, though single readings can be large; an effect the other way counts as inactive or inconclusive.
SMILES,PKM2 activator,CBFb RUNX1 block,Tb PFK inh-1,GALK inhibitor,KinaseGlo FLuc,Tb PFK KinaseGlo,Tb PFK inh-2
COc1ccc(C(=O)NCc2ccc(Cl)c(Cl)c2)cc1OC,-,-,13µM,-,-,8.5µM,27µM
CN1CCN(c2ccc(NC(=O)Oc3ccccc3)cc2)CC1,-,-,-,-,-,.,.
CC(=O)C1CCC2C3CCC4CC(C)(O)CCC4(C)C3CCC12C (stereo unspecified),.,-,.,.,.,.,.
COc1cccc(NC(=O)c2cc(-c3ccc(C)o3)nc3ccccc23)c1,-,.,?,-,.,?,?
[O-][Cl+2]([O-])O,.,-,.,.,.,.,.
ClC(Cl)Br,.,-,.,.,.,.,.
CC(C)C1O/C(=N/C(=O)Nc2ccc(Cl)c(Cl)c2)NC1=O (stereo unspecified),-,-,9.5µM,-,-,24µM,27µM
O=c1c(O)c(-c2cc(O)c(O)c(O)c2)oc2cc(O)cc(O)c12,.,?,8.5µM,.,-,1.9µM,3.8µM
COc1cccc2c1NC(C(=O)O)C1CC=CC21 (stereo unspecified),-,.,?,.,-,?,?
CCCCCCn1c(=O)c(C(=O)Nc2nnc(C)s2)c(O)c2ccccc21,-,-,-,-,-,.,.
COC(=O)[C@@H]1[C@@H](O)[C@@]2(O)c3c(OC)cc(OC)cc3O[C@@]2(c2ccc(OC)cc2)[C@H]1c1ccccc1,.,-[13.1 µM],.,.,.,.,.
CCCCC/C=C\C/C=C\C/C=C\C/C=C\CCCC(=O)N(Cc1ccc(O)c(Cl)c1)Cc1ccc(O)c(Cl)c1,.,-,.,.,-,.,.
FC(F)(F)c1nc2ccc(SSc3ccc4nc(C(F)(F)F)[nH]c4c3)cc2[nH]1,.,.,.,.,-[7.66 µM],.,.
Clc1ccc(COc2ccccn2)cc1Cl,-,-,17µM,.,-,12µM,27µM
COc1ccc(N2CCN(C(=O)CSc3nnc(CNc4ccccc4)o3)CC2)cc1,-,-,?,-,-,19µM,30µM
CCOc1cncc(/C=C/CCNC)c1,.,-,.,.,.,.,.
O=[N+]([O-])c1cc(Cl)c(Cl)cc1Cl,.,-,-,.,.,.,.
N#CC1=C(N)C(C#N)(C#N)C(c2ccc[nH]2)C2CCCC=C12 (stereo unspecified),-,-,?,-,-,-,-
CCCCCn1c(=O)c(C(=O)Nc2nc(CC(=O)OCC)cs2)c(O)c2ccccc21,-,-,-,-,-,.,.
Nc1c(C(=O)Nc2ccc([As](=O)(O)O)cc2)cnc2nnnn12,.,.,.,.,-[7.66 µM],.,.
COc1ccccc1OCCNC(=O)Cc1ccc(Cl)c(Cl)c1,-,-,?,-,-,?,?
O=C(O)CNC(=O)c1ccc([As](=O)(O)O)cc1,.,.,.,.,-[7.66 µM],.,.
c1ccc(N2CCC3(CCNCC3)CC2)nc1,.,.,.,.,-,.,.
Cc1ccc(NC2c3ncccc3C(=O)N2c2ccccc2C)cc1C (stereo unspecified),-,-,?,-,-,19µM,?
NC(N)=NCCN=C(N)N,.,.,.,.,-[7.66 µM],.,.
SMILES,PKM2 activator,CBFb RUNX1 block,Tb PFK inh-1,GALK inhibitor,KinaseGlo FLuc,Tb PFK KinaseGlo,Tb PFK inh-2
Cc1nnc(NC(=O)c2cc(-c3ccco3)nc3ccccc23)s1,.,.,?,.,.,9.5µM,?
C[C@@H]1CC[C@H]2[C@H](C)[C@H]3CC[C@@]4(O)[C@@H]5CC(=O)[C@H]6CC(=O)CC[C@]6(C)[C@H]5C[C@H]4[C@@H]3CN2C1,.,-,.,.,.,.,.
O=[N+]([O-])c1ncccc1OCc1ccc(Cl)c(Cl)c1,-,.,?,-,.,15µM,17µM
CC(=O)Nc1ccc(NC(=O)Cn2nc([N+](=O)[O-])c(Br)c2C)cc1,.,-,12µM,-,-,19µM,30µM
Cc1ccc(C)c2nc3sc(C(=O)O)cc3cc12,-,-,?,-,-,-,?
O=C(NC1CCCCC1)c1cn(CCN2CCOCC2)c2cc(Cl)ccc2c1=O,.,-,.,.,.,.,.
Oc1cc2c(cc1O)[C@H]1c3ccc(O)c(O)c3OC[C@@]1(O)C2,.,-,?,.,-,?,?
Cc1c(Br)c([N+](=O)[O-])nn1CC(=O)Nc1ccc2nc3n(c(=O)c2c1)CCCC3,.,.,?,-,.,24µM,?
CCOC(=O)c1c(-c2ccc(OC)cc2)csc1/N=C/C1=C(O)CCCC1=O,-,-,?,-,-,-,-
CCN1/C(=C/C=C/c2oc3ccc(-c4ccccc4)cc3[n+]2CC)Oc2ccc(-c3ccccc3)cc21,-,-,?,-,-,-,?
C[C@@]12CC[C@H](O[C@@H]3O[C@H](CO)[C@@H](O)[C@H](O)[C@@H]3O)C[C@@H]1CC[C@H]1[C@H]2CC[C@@]2(C)[C@@H](C3=CCOC3=O)CC[C@]12O,.,.,.,.,-[7.66 µM],.,.
COc1ccc(-c2oc3cc(OC)ccc3c(=O)c2O)cc1,.,?,.,.,-,.,.
CCOC(=O)c1c(-c2ccc(OC)cc2)oc2ccc(OC(=O)N(C)C)cc12,-,-,-,-,-,.,.
CCOP(=S)(OCC)SCSC(C)(C)C,.,-,.,.,.,.,.
Cc1ccc(NC2=C(NC(=O)c3ccccc3)C(=O)c3ccccc3C2=O)cc1Cl,-,.,?,-,-,?,6.7µM
NNc1nncn1N,.,.,.,.,-[7.66 µM],.,.
Cc1nnc(SCc2ccc(Cl)c(Cl)c2)s1,-,-,24µM,-,-,11µM,13µM
COC(=O)CCCc1[se]c2ccccc2c1I,.,-,.,.,-,.,.
CCOC(=O)Cc1csc(-n2sc3ccccc3c2=O)n1,-,-,11µM,-,-,?,?
O=C(NCP(=O)(O)O)c1cccnc1,.,.,.,.,-[7.66 µM],.,.
ClCc1ccccn1,.,-,.,.,.,.,.
CC(C)CCNC(=O)CNC(=O)[C@@H](C)NC(=O)[C@@H](N)Cc1ccc(O)cc1,.,-,.,.,.,.,.
O=C(CSc1nnc(CNc2ccc(F)cc2)o1)N1CCN(C(=O)c2ccco2)CC1,-,-,?,-,-,15µM,24µM
Cc1c(Br)c([N+](=O)[O-])nn1CC(=O)Nc1ccc(Cc2ccncc2)cc1,-,-,13µM,.,-,13µM,21µM
CC(N)(COP(=O)(O)Oc1ccccc1)C(=O)O (stereo unspecified),.,-,.,.,.,.,.
SMILES,PKM2 activator,CBFb RUNX1 block,Tb PFK inh-1,GALK inhibitor,KinaseGlo FLuc,Tb PFK KinaseGlo,Tb PFK inh-2
COc1ccc(NC(=O)Cc2ccc(Cl)c(Cl)c2)cn1,-,-,12µM,-,-,6µM,13µM
CCc1nnc(NC(=O)c2cc(-c3ccc(C)o3)nc3ccccc23)s1,.,.,4.8µM,.,.,4.8µM,6.7µM
O=C(CN1CCOCC1)Nc1ncc(Cc2cccc(Cl)c2)s1,-,-,?,-,-,?,?
c1ccc2c(c1)Sc1ccccc1N2C[C@H]1CN2CCC1CC2,.,.,.,.,-[7.66 µM],.,.
C[C@]12C/C(=C/O)C(=O)C[C@@H]1CC[C@@H]1[C@@H]2CC[C@@]2(C)[C@H]1CC[C@]2(C)O,.,-,.,.,.,.,.
Cc1c(Br)c([N+](=O)[O-])nn1CC(=O)Nc1ccccn1,-,-,19µM,-,-,19µM,?
CCOC(=O)CN(C(=O)CSc1nnc(CNc2ccc(F)cc2)o1)c1ccccc1,-,-,24µM,-,-,13µM,27µM
